{"source": "paper PMC4552634", "about": "“A New Set of Chemical Starting Points with Plasmodium falciparum Transmission-Blocking Potential for Antimalarial Drug Discovery” (PLoS ONE, 2015)", "note": "In all, about 13,000 compounds went through this assay and about 3,200 (25%) showed an effect of 50% or more. Some of the results follow.", "data": [{"tested_on": "P. falciparum stage V gametocytes", "set-up": "BacTiter-Glo ATP luminescence viability of purified stage V gametocytes in 384-well plates, per cent inhibition versus DMSO", "details": "48 h, 5 µM; inhibitor", "units": {"% Inhibition": "%"}, "values": [{"smiles": "Fc1ccc2nc(-c3ccc(-c4ccc(CNCC5CCCO5)cc4)s3)[nH]c2c1", "note": "(stereo not drawn) [TCMDC-133100]", "% Inhibition": -65.64}, {"smiles": "CN1CCCN(Cc2ccc(-c3ccc(NS(=O)(=O)c4cccc5cccnc45)cc3)cc2)CC1", "note": "[TCMDC-136478]", "% Inhibition": 98.81}, {"smiles": "CCCCNC(=O)[C@@H]1CCCN1C(=O)c1ccc(O)c(-c2ccc(Cl)c(Cl)c2)c1", "note": "[TCMDC-140837]", "% Inhibition": 7.64}, {"smiles": "Oc1ccccc1CNCC12CC3CC(CC(C3)C1)C2", "note": "[TCMDC-125554]", "% Inhibition": -22.39}, {"smiles": "Nc1ncc(-c2cccc(OCc3ccccc3)c2)cc1-c1nnc2ccc(Cl)nn12", "note": "[TCMDC-134853]", "% Inhibition": -7.115}, {"smiles": "CC[C@H]1CN2CC[C@@H]1C[C@H]2[C@H](O)c1cc(-c2ccccc2)nc2ccc(O)cc12", "note": "[TCMDC-141380]", "% Inhibition": 89.63}, {"smiles": "CN(C(=O)c1nn(-c2ccccn2)c2nccc(-c3cccs3)c12)C1CCCCC1", "note": "[TCMDC-124797]", "% Inhibition": 11.83}, {"smiles": "Cc1c(F)cc(C(=O)NC2CC2)cc1-c1ccc2c(cnn2S(=O)(=O)c2ccc(F)c(F)c2)c1", "note": "[TCMDC-135239]", "% Inhibition": 15.38}, {"smiles": "O=C(C=Cc1ccc(Cl)c(Cl)c1)NCCCCCN1CCCC(CCCNC(=O)C2CC2c2ccccc2)C1", "note": "(stereo not drawn) [TCMDC-139578]", "% Inhibition": 25.82}, {"smiles": "Nc1ncnc2nc(-c3ccc(F)cc3)cc(-c3ccc(NC(=O)c4ccccc4)cc3)c12", "note": "[TCMDC-134854]", "% Inhibition": -13.72}, {"smiles": "O=C(/C=C/c1ccc(Cl)c(Cl)c1)NCC1CCCC(CN2CCC(c3c[nH]c4ccccc34)CC2)C1", "note": "(stereo not drawn) [TCMDC-139490]", "% Inhibition": -31.4}, {"smiles": "CN1CCc2ccc(NC(=O)Nc3ccc(Cl)c(Cl)c3)cc2C1", "note": "[TCMDC-133728]", "% Inhibition": 0.1652}, {"smiles": "O=C(NC1CCC(CN2CCC(c3c[nH]c4ccccc34)CC2)CC1)c1cc(-c2ccccc2)c(C(F)(F)F)s1", "note": "(stereo not drawn) [TCMDC-140356]", "% Inhibition": 23.32}, {"smiles": "CC(C)(C)c1cc(C(=O)N2CCN(c3nccnc3C#N)CC2)n(Cc2ccccc2)n1", "note": "[TCMDC-134141]", "% Inhibition": -3.89}, {"smiles": "CC[C@H]1CN2CC[C@@H]1C[C@H]2[C@H](O)c1cc(-c2ccc(Cl)c(Cl)c2)nc2ccc(O)cc12", "note": "[TCMDC-141362]", "% Inhibition": 95.45}, {"smiles": "Cc1cc(NN=Cc2cccc(Cl)c2)c2ccccc2n1", "note": "[TCMDC-142060]", "% Inhibition": -14.77}, {"smiles": "COc1ccc2nccc([C@@H](O)CN3CCC(c4cc(-c5ccc(Cl)cc5)n[nH]4)CC3)c2n1", "note": "[TCMDC-141436]", "% Inhibition": 81.16}, {"smiles": "O=C(c1cccc(-c2noc(C(F)(F)F)n2)c1)N1CCN(c2nsc3ccccc23)CC1", "note": "[TCMDC-132425]", "% Inhibition": -18.4}, {"smiles": "O=C(CCN1C(=O)c2ccccc2C1=O)N1CCN(CC=Cc2ccccc2)CC1", "note": "[TCMDC-125744]", "% Inhibition": 5.299}, {"smiles": "O=C(Nc1cn(-c2ccc(OCc3cccc(F)c3)c(Cl)c2)c2ncncc12)c1ccncc1", "note": "[TCMDC-135377]", "% Inhibition": -11.19}, {"smiles": "CCCCCN1CCC(NC(=O)c2ccc(C(=O)Nc3ccc(C(C)C)cc3)cc2)CC1", "note": "[TCMDC-136751]", "% Inhibition": 8.673}, {"smiles": "Cc1nc(-c2nc(N3CCOCC3)ncc2-c2ccsc2)sc1C", "note": "[TCMDC-125356]", "% Inhibition": 0.6256}, {"smiles": "O=C(NCc1ccccc1)NC(CCCN1CCC(Oc2cccc(Cl)c2)CC1)c1ccc(Cl)c(Cl)c1", "note": "(stereo not drawn) [TCMDC-141903]", "% Inhibition": -17.97}, {"smiles": "Nc1c(Cl)cc(C(O)CNCCCCCCCCCc2ccccn2)cc1Cl", "note": "(stereo not drawn) [TCMDC-132100]", "% Inhibition": 20.05}, {"smiles": "CCCCCCCCc1c(C)[nH]c(C)c(Br)c1=O", "note": "[TCMDC-137437]", "% Inhibition": 29.73}, {"smiles": "COc1ccc2nccc([C@@H](O)CN3CCC(NC(=O)C(c4cc5ccccc5o4)N4CCN(Cc5ccccc5)CC4)CC3)c2c1", "note": "(stereo partly drawn) [TCMDC-140988]", "% Inhibition": 30.33}, {"smiles": "Cn1c(Nc2cc(C(C)(C)C)on2)nc2cc(Nc3ccnc(Nc4cccc(S(=O)(=O)N5CCOCC5)c4)n3)ccc21", "note": "[TCMDC-134098]", "% Inhibition": 97.72}, {"smiles": "O=c1cc(NCCC(CNCc2cc3ccccc3o2)NCc2cc(Br)cc(Br)c2)[nH]c2ccccc12", "note": "(stereo not drawn) [TCMDC-140345]", "% Inhibition": 70.19}, {"smiles": "COc1cc(C(=O)NC2CCN(Cc3ccccc3)CC2)ccc1-c1nc2cc(Cl)c(Cl)cc2[nH]1", "note": "[TCMDC-140078]", "% Inhibition": -56.44}, {"smiles": "Cc1ccc(S(=O)(=O)N2CCCN(C(=O)c3cc(-c4ccccc4)n[nH]3)CC2)cc1", "note": "[TCMDC-125243]", "% Inhibition": 32.96}, {"smiles": "Cc1cc(Nc2cc(Cl)cc(Cl)c2)nc(N)n1", "note": "[TCMDC-123780]", "% Inhibition": 13.41}, {"smiles": "O=C(NCCCCCN1CCC(c2c[nH]c3ccccc23)CC1)Nc1cccc(C(F)(F)F)c1", "note": "[TCMDC-139217]", "% Inhibition": -48}, {"smiles": "Cc1cc(NN=Cc2ccc(Cl)cc2)c2ccccc2n1", "note": "[TCMDC-123979]", "% Inhibition": 12.17}, {"smiles": "Cn1cc(C2CCN(CCCCNC(=O)c3ccc(C(=O)Nc4ccc(C#N)cc4)cc3)CC2)c2ccccc21", "note": "[TCMDC-138788]", "% Inhibition": -0.3465}, {"smiles": "COc1ccc2ncc(Cl)c(CCN3C[C@H](CNCc4ccc5c(n4)NC(=O)CS5)[C@H](O)C3)c2n1", "note": "[TCMDC-136241]", "% Inhibition": 10.16}, {"smiles": "CCCCCCN1CCCN(Cc2ccc(C(=O)Nc3ccc(Cl)cc3)cc2)CC1", "note": "[TCMDC-136416]", "% Inhibition": 35.96}, {"smiles": "O=C(Nc1ccc(OC2CCN(Cc3ccc(F)cc3)C2)c(Cl)c1)c1ccco1", "note": "(stereo not drawn) [TCMDC-133761]", "% Inhibition": 61.05}, {"smiles": "CCN(CC)C(=O)c1cnc(-c2ccccc2)nc1Oc1cccc(Cl)c1", "note": "[TCMDC-124780]", "% Inhibition": 14.15}, {"smiles": "N#Cc1ccc2c(c1)CCN(CCC1CCC(NC(=O)c3cccc(-c4ccc(F)cc4)c3)CC1)CC2", "note": "(stereo not drawn) [TCMDC-139679]", "% Inhibition": -51.12}, {"smiles": "COc1cc2nc(-c3ccc(Br)cc3)cc(N)c2cc1OC", "note": "[TCMDC-138933]", "% Inhibition": 106.9}, {"smiles": "NC1CCCN(Cc2cccc(-c3ccc(-c4nc5ccccc5[nH]4)cc3)c2)C1", "note": "(stereo not drawn) [TCMDC-133848]", "% Inhibition": 22.08}, {"smiles": "COC1(C)Oc2ccc3cccc([N+](=O)[O-])c3c2C1=O", "note": "(stereo not drawn) [TCMDC-131378]", "% Inhibition": -5.605}, {"smiles": "COc1cc(C(=O)NCCCN2CCN(c3cc(Cl)ccc3OC)CC2)ccc1-c1nc2cc(Cl)c(Cl)cc2[nH]1", "note": "[TCMDC-140079]", "% Inhibition": 4.425}, {"smiles": "CCNc1cc(CC)nc(Nc2ccc(C)cc2)n1", "note": "[TCMDC-133992]", "% Inhibition": -2.88}, {"smiles": "COc1ccc2nc(-c3ccc(C(=O)NCCCN4CCN(c5cc(Cl)ccc5OC)CC4)cc3OC)[nH]c2c1", "note": "[TCMDC-140025]", "% Inhibition": -24.14}, {"smiles": "CCc1c(CCNCCCCCNCCc2ccc(OC)c(OC)c2CC)ccc(OC)c1OC", "note": "[TCMDC-132064]", "% Inhibition": 110.1}, {"smiles": "Nc1nc(N)c2c(ccn2Cc2cc3c(cc2Cl)OCO3)n1", "note": "[TCMDC-137328]", "% Inhibition": -14.37}, {"smiles": "COc1cc2c(cc1C(F)(F)F)N(C(=O)Nc1cccc(-c3ccc(CN(C)C)cc3)c1)CC2", "note": "[TCMDC-139014]", "% Inhibition": 97.51}, {"smiles": "CC(C)CNCc1ccc(-c2ccc(CN(C(=O)NC3CCCCC3)C3CCN(Cc4ccccc4)CC3)cc2)cc1", "note": "[TCMDC-140635]", "% Inhibition": 103.7}, {"smiles": "COc1cc(Cc2cnc(N)nc2N)cc(OCCCCC2NC(=O)NC2=O)c1OC", "note": "(stereo not drawn) [TCMDC-137299]", "% Inhibition": 4.359}, {"smiles": "CC[C@H]1CN2CC[C@H]1C[C@H]2[C@H](O)c1cc(N2CCCC(CO)C2)nc2ccc(OC)cc12", "note": "(stereo partly drawn) [TCMDC-141417]", "% Inhibition": -19.77}, {"smiles": "COc1ccc(NC(=O)CCNc2cc(C)nc(NCc3ccccc3C)n2)cc1", "note": "[TCMDC-134899]", "% Inhibition": 34.68}, {"smiles": "CCCc1cc2c3c(N)nc(N)nc3ccc2n1CC", "note": "[TCMDC-137946]", "% Inhibition": 108}, {"smiles": "CCCCCN1CCCN(Cc2cccc(NC(=O)c3ccc(-c4ccccc4)cc3)c2)CC1", "note": "[TCMDC-141845]", "% Inhibition": -85.57}, {"smiles": "N=c1n(CCN2CCCCC2)c2ccccc2n1CC(O)c1ccc(Cl)c(Cl)c1", "note": "(stereo not drawn) [TCMDC-124064]", "% Inhibition": 91.16}, {"smiles": "CCCC1(NC[C@@H](O)[C@H](Cc2ccccc2)NC(=O)c2cc(NCC)cc(N3CCCCS3(=O)=O)c2)CC1", "note": "[TCMDC-135192]", "% Inhibition": 21.27}, {"smiles": "CCC(C)NS(=O)(=O)c1ccc2nc(Nc3ccc(C)cc3)n(C(C)C(C)(C)C)c2c1", "note": "(stereo not drawn) [TCMDC-136230]", "% Inhibition": -32.2}, {"smiles": "O=[N+]([O-])c1ccc(/C=N/Nc2cc(-c3ccccc3)nc3ccccc23)o1", "note": "[TCMDC-142051]", "% Inhibition": 34.86}, {"smiles": "O=C(/C=C/c1c(Cl)cccc1Cl)NC1CCC(CN2CCC(Cc3cc4ccccc4[nH]3)CC2)CC1", "note": "(stereo not drawn) [TCMDC-140233]", "% Inhibition": 51.23}, {"smiles": "Cc1ccc(-c2nnc(Nc3ccc(OCC(N)=O)cc3)c3ccccc23)cc1S(=O)(=O)NCC1CCCO1", "note": "(stereo not drawn) [TCMDC-125617]", "% Inhibition": -6.517}, {"smiles": "CC(C)NC(=O)c1cccc(-c2ccc(OCCN3CCCC3c3cc4ccccc4[nH]3)cc2)c1", "note": "(stereo not drawn) [TCMDC-134385]", "% Inhibition": -6.463}, {"smiles": "CC(C)N1CCN(C(=O)c2ccc(CNCCCN3CCN(c4cccc(Cl)c4Cl)CC3)o2)CC1", "note": "[TCMDC-136521]", "% Inhibition": -13.79}, {"smiles": "O=C(Nc1cccc(-c2ccc(-c3nc4ccccc4[nH]3)cc2)c1)c1ccncc1", "note": "[TCMDC-136962]", "% Inhibition": -14.71}]}]}
